From PubChem BioAssay AID1159580 (chemical genetic matrix, 2015)
“And” between values parts separate entries of the source, which are not always exact repeats. Equal values may be shown once. Hit rate of the full screen: of about 5,500 compounds, about 2,000 (36%) were called active. Not shown: some 18% with an inconclusive outcome. Rule as the data show it: active = normalized growth mostly below about 0.91 (no sharp cut-off); inconclusive = no clear call, values can overlap the other calls; inactive = mostly above about 0.92. The list shows a part of the results.

Test: chemical genetic growth profiling, strain panel (AID 1159580);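 also: tested at 20 µM; growth read once vehicle control cultures reached saturation at 30 °C; 1 = growth at the plate median or of vehicle wells; lower values mean less growth of the strain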
Settings: S. cerevisiae deletion strains, growth OD
[1] = locus YGR078C, strain PAC10, stronger effect = lower value
[2] = locus YMR307W, strain GAS1, stronger effect = lower value

Measured: normalized growth

OC[C@H]1O[C@@H](n2cnc3c(NC4CCCCC4)ncnc32)[C@H](O)[C@@H]1O
inactive: locus YAL040C, strain CLN3, stronger effect = lower value 1.04 | locus YCL061C, strain MRC1 (second series), stronger effect = lower value 1.01 | locus YDR363W, strain ESC2, stronger effect = lower value 0.994 | locus YER002W, strain NOP16, stronger effect = lower value 1.01 | [1] 1.05 | locus YMR263W, strain SAP30, stronger effect = lower value 1.01 | [2] 1.01 | locus YNL175C, strain NOP13, stronger effect = lower value 1.01 | locus YNL197C, strain WHI3, stronger effect = lower value 1.01 | locus YNL224C, strain SQS1, stronger effect = lower value 1 | locus YNL322C, strain KRE1, stronger effect = lower value 1.02 | locus YOR083W, strain WHI5 (second series), stronger effect = lower value 0.984 | locus YPL055C, strain LGE1, stronger effect = lower value 0.995

CC(C)c1cc2c(c(O)c1O)[C@@]1(C(=O)O)CCCC(C)(C)C1CC2 (some centres undefined)
0.962 (inactive) and 0.657 (active): locus YJL095W, strain BCK1, stronger effect = lower value
inactive: locus YAL021C, strain ccr4, stronger effect = lower value 0.988 | locus YBL061C, strain skt5, stronger effect = lower value 0.953 | locus YBR021W, strain FUR4, stronger effect = lower value 1.01 | locus YBR023C, strain chs3, stronger effect = lower value 0.956 | locus YBR171W, strain sec66, stronger effect = lower value 0.975 | locus YBR229C, strain ROT2, stronger effect = lower value 1.01 | locus YBR231C, strain swc5, stronger effect = lower value 0.969 | locus YBR279W, strain paf1, stronger effect = lower value 0.948 | locus YCL029C, strain bik1, stronger effect = lower value 1.01 | locus YCL061C, strain MRC1, stronger effect = lower value 0.954 | locus YCL069W, strain vba3, stronger effect = lower value 0.998 | locus YCR088W, strain abp1, stronger effect = lower value 0.991 | locus YDL005C, strain med2, stronger effect = lower value 1 | locus YDL035C, strain GPR1, stronger effect = lower value 0.943 | locus YDL040C, strain nat1, stronger effect = lower value 0.99 | locus YDL074C, strain BRE1, stronger effect = lower value 0.946 | locus YDL101C, strain DUN1, stronger effect = lower value 1.01 | locus YDL134C, strain PPH21, stronger effect = lower value 0.993 | locus YDL185W, strain tfp1, stronger effect = lower value 0.998 | locus YDR001C, strain nth1, stronger effect = lower value 0.997 | locus YDR069C, strain doa4, stronger effect = lower value 0.923 | locus YDR101C, strain arx1, stronger effect = lower value 1.02 | locus YDR137W, strain rgp1, stronger effect = lower value 0.876 | locus YDR150W, strain NUM1, stronger effect = lower value 0.929 | locus YDR159W, strain sac3, stronger effect = lower value 0.902 | locus YDR162C, strain NBP2, stronger effect = lower value 0.851 | locus YDR195W, strain ref2 0.979 | locus YDR297W, strain sur2, stronger effect = lower value 0.982 | locus YDR318W, strain mcm21, stronger effect = lower value 0.959 | locus YDR334W, strain swr1, stronger effect = lower value 1 | locus YDR335W, strain msn5, stronger effect = lower value 0.988 | locus YDR388W, stronger effect = lower value 1 | locus YDR502C, strain sam2, stronger effect = lower value 0.972 | locus YEL003W, strain gim4, stronger effect = lower value 0.94 | locus YEL037C, strain rad23, stronger effect = lower value 0.992 | locus YEL061C, strain CIN8 (second series), stronger effect = lower value 0.993 | locus YEL061C, strain CIN8, stronger effect = lower value 0.968 | locus YER015W, strain faa2, stronger effect = lower value 0.987 | locus YER016W, strain bim1, stronger effect = lower value 0.971 | locus YER110C, stronger effect = lower value 1.03 | locus YER111C, strain swi4, stronger effect = lower value 0.975 | locus YER155C, strain BEM2, stronger effect = lower value 1.04 | locus YER167W, strain BCK2, stronger effect = lower value 0.981 | locus YFR010W, strain ubp6, stronger effect = lower value 0.944 | locus YGL078C, strain dbp3, stronger effect = lower value 0.957 | locus YGL086W, strain mad1, stronger effect = lower value 0.94 | locus YGL167C, strain pmr1, stronger effect = lower value 0.978 | locus YGL227W, strain vid30, stronger effect = lower value 1 | locus YGL240W, strain doc1, stronger effect = lower value 0.938 | locus YGL248W, strain PDE1, stronger effect = lower value 0.962 | locus YGL253W, strain hxk2, stronger effect = lower value 0.976 | [1] 0.873 | locus YGR135W, strain pre9, stronger effect = lower value 0.969 | locus YGR252W, strain gcn5, stronger effect = lower value 0.903 | locus YHR027C, strain rpn1, stronger effect = lower value 0.956 | locus YHR079C, strain IRE1 (second series), stronger effect = lower value 1 | locus YHR094C, strain hxt1, stronger effect = lower value 1.01 | locus YHR129C, strain ARP1, stronger effect = lower value 0.921 | locus YHR142W, strain chs7, stronger effect = lower value 0.969 | locus YHR200W, strain rpn10, stronger effect = lower value 0.984 | locus YIL066C, strain RNR3, stronger effect = lower value 0.937 | locus YIL073C, strain SPO22, stronger effect = lower value 0.936 | locus YIL125W, strain kgd1, stronger effect = lower value 0.958 | locus YIR030C, strain dcg1, stronger effect = lower value 1.01 | locus YJL092W, strain hpr5, stronger effect = lower value 0.98 | locus YJL115W, strain asf1, stronger effect = lower value 1.01 | locus YJL129C, strain trk1, stronger effect = lower value 1.04 | locus YJL134W, strain LCB3, stronger effect = lower value 1.02 | locus YJL154C, strain vps35, stronger effect = lower value 1 | locus YJL168C, strain set2, stronger effect = lower value 1.01 | locus YJL187C, strain SWE1 (second series), stronger effect = lower value 0.973 | locus YJL187C, strain SWE1, stronger effect = lower value 0.972 | locus YJR043C, strain POL32, stronger effect = lower value 0.982 | locus YJR066W, strain TOR1, stronger effect = lower value 0.84 | locus YJR075W, strain HOC1, stronger effect = lower value 0.947 | locus YKL009W, strain mrt4, stronger effect = lower value 0.95 | locus YKL068W, stronger effect = lower value 1.02 | locus YKL160W, strain elf1, stronger effect = lower value 0.957 | locus YKR026C, strain gcn3, stronger effect = lower value 0.994 | locus YKR091W, strain srl3, stronger effect = lower value 0.988 | locus YLL001W, strain dnm1, stronger effect = lower value 0.984 | locus YLL026W, stronger effect = lower value 0.932 | locus YLR039C, strain RIC1, stronger effect = lower value 0.831 | locus YLR058C, strain SHM2, stronger effect = lower value 1 | locus YLR102C, strain apc9, stronger effect = lower value 1.01 | locus YLR268W, strain sec22, stronger effect = lower value 0.901 | locus YLR330W, strain CHS5, stronger effect = lower value 0.944 | locus YLR342W, strain FKS1 (second series), stronger effect = lower value 0.84 | locus YLR342W, strain FKS1, stronger effect = lower value 0.968 | locus YLR357W, strain rsc2, stronger effect = lower value 0.949 | locus YLR370C, strain arc18, stronger effect = lower value 0.974 | locus YLR371W, strain rom2, stronger effect = lower value 0.976 | locus YLR384C, strain iki3, stronger effect = lower value 1 | locus YML016C, strain PPZ1, stronger effect = lower value 0.994 | locus YML032C, strain rad52, stronger effect = lower value 0.993 | locus YML120C, strain ndi1, stronger effect = lower value 0.984 | locus YML124C, strain tub3, stronger effect = lower value 1.01 | locus YMR078C, strain ctf18, stronger effect = lower value 1 | locus YMR129W, stronger effect = lower value 0.99 | locus YMR223W, strain ubp8, stronger effect = lower value 0.964 | locus YMR231W, strain pep5, stronger effect = lower value 0.97 | locus YNL067W, strain RPL9B, stronger effect = lower value 0.972 | locus YNL153C, strain GIM3, stronger effect = lower value 0.985 | locus YNL183C, strain NPR1, stronger effect = lower value 0.9 | locus YNL209W, strain ssb2, stronger effect = lower value 0.962 | locus YNL233W, strain BNI4, stronger effect = lower value 0.955 | locus YNL248C, strain rpa49, stronger effect = lower value 0.98 | locus YNL250W, strain rad50, stronger effect = lower value 1.01 | locus YNL307C, strain MCK1, stronger effect = lower value 0.956 | locus YNL322C, strain KRE1 (second series), stronger effect = lower value 1.03 | locus YNR049C, strain mso1, stronger effect = lower value 0.997 | locus YNR052C, strain pop2, stronger effect = lower value 0.973 | locus YOL012C, strain htz1 0.721 | locus YOL147C, strain pex11, stronger effect = lower value 1.04 | locus YOR001W, strain rrp6, stronger effect = lower value 0.992 | locus YOR061W, strain CKA2, stronger effect = lower value 1 | locus YOR069W, strain VPS5, stronger effect = lower value 0.998 | locus YOR080W, strain dia2, stronger effect = lower value 0.987 | locus YOR083W, strain WHI5, stronger effect = lower value 0.965 | locus YOR106W, strain vam3, stronger effect = lower value 0.871 | locus YOR136W, strain idh2, stronger effect = lower value 1 | locus YOR144C, strain elg1, stronger effect = lower value 1.01 | locus YOR184W, strain ser1, stronger effect = lower value 0.964 | locus YOR265W, strain rbl2, stronger effect = lower value 0.982 | locus YOR270C, strain vph1, stronger effect = lower value 0.954 | locus YOR290C, strain snf2, stronger effect = lower value 0.945 | locus YOR316C, strain cot1, stronger effect = lower value 1.02 | locus YPL078C, strain atp4, stronger effect = lower value 1.01 | locus YPL106C, strain sse1, stronger effect = lower value 0.968 | locus YPR119W, strain clb2, stronger effect = lower value 1.03 | locus YPR141C, strain kar3, stronger effect = lower value 0.992 | locus YPR163C, strain tif3, stronger effect = lower value 0.964 | locus YPR167C, strain met16, stronger effect = lower value 1 | strain wtn01, stronger effect = lower value 0.936
active: locus YAL026C, strain drs2, stronger effect = lower value 0.835 | locus YAL030W, strain snc1, stronger effect = lower value 0.917 | locus YBR009C, strain hhf1, stronger effect = lower value 0.775 | locus YCL011C, strain gbp2, stronger effect = lower value 0.908 | locus YCL016C, strain dcc1, stronger effect = lower value 0.886 | locus YDL192W, strain arf1, stronger effect = lower value 0.874 | locus YDR392W, strain spt3, stronger effect = lower value 0.24 | locus YER155C, strain BEM2 (second series), stronger effect = lower value 0.697 | locus YGL173C, strain kem1, stronger effect = lower value 0.885 | locus YGR229C, strain SMI1, stronger effect = lower value 0.207 | locus YHR013C, strain ard1, stronger effect = lower value 0.705 | locus YHR030C, strain SLT2, stronger effect = lower value 0.903 and 0.663 | locus YHR079C, strain IRE1, stronger effect = lower value 0.341 | locus YJL095W, strain BCK1 (second series), stronger effect = lower value 0.86 | locus YJL164C, strain tpk1, stronger effect = lower value 0.908 | locus YJL166W, strain qcr8, stronger effect = lower value 0.462 | locus YKL085W, strain MDH1 (second series), stronger effect = lower value 0.913 | locus YKL085W, strain MDH1, stronger effect = lower value 0.913 | locus YKR001C, strain vps1, stronger effect = lower value 0.866 | locus YLL041C, strain sdh2, stronger effect = lower value 0.664 | locus YLR027C, strain aat2, stronger effect = lower value 0.884 | locus YLR113W, strain HOG1, stronger effect = lower value 0.434 | locus YLR221C, strain rsa3, stronger effect = lower value 0.792 | locus YLR258W, strain gsy2, stronger effect = lower value 0.859 | locus YLR262C, strain YPT6 (second series), stronger effect = lower value 0.552 | locus YLR262C, strain YPT6, stronger effect = lower value 0.546 | locus YLR320W, strain mms22, stronger effect = lower value 0.809 | locus YLR418C, strain cdc73, stronger effect = lower value 0.642 | locus YMR058W, strain fet3, stronger effect = lower value 0.815 | locus YMR125W, strain sto1, stronger effect = lower value 0.827 | locus YMR205C, strain PFK2, stronger effect = lower value 0.873 | [2] 0.472 | locus YNL071W, strain lat1, stronger effect = lower value 0.207 | locus YNL271C, strain bni1, stronger effect = lower value 0.908 | locus YNL298W, strain CLA4, stronger effect = lower value 0.874 | locus YOR070C, strain gyp1, stronger effect = lower value 0.92 | locus YOR231W, strain MKK1, stronger effect = lower value 0.394 | locus YPL051W, strain arl3, stronger effect = lower value 0.897 | locus YPL240C, strain hsp82, stronger effect = lower value 0.614 | locus YPL241C, strain CIN2, stronger effect = lower value 0.914 | locus YPL256C, strain CLN2, stronger effect = lower value 0.421
